Out of some 13,000 compounds screened, about 3,200 (25%) showed an effect of 50% or more. Some of the results follow.
tested on: P. falciparum stage V gametocytes; design: BacTiter-Glo ATP luminescence viability of purified stage V gametocytes in 384-well plates, per cent inhibition versus DMSO; conditions: 48 h, 5 µM; inhibitor

Q: CCCCc1ccc(C(=O)Nc2ccc3nc(N4CCN(CC)CC4)cc(C)c3c2)cc1 [TCMDC-125578] was tested. Which “% Inhibition” value did it give?
A: The value was -16.83%.

Q: How did the “% Inhibition” value turn out when Cc1ccc(NC(=O)c2ccc(CN3CCCN(Cc4cccc(O)c4)CC3)cc2)cc1F [TCMDC-136395] was run?
A: Its value is 3.853%.

Q: With Cc1nn(-c2ccccc2)nc1C(=O)NC1CCN(CCNC(=O)c2ccc(Cl)c(Cl)c2)CC1 [TCMDC-141951] as the compound, how does the “% Inhibition” value read?
A: The value was 7.25%.

Q: How did the “% Inhibition” value turn out when Cc1ccc(Oc2ncccc2C(=O)Nc2cccc3cccnc23)c(C)c1 [TCMDC-125499] was run?
A: The value was -13.13%.

Q: With Cc1ccoc1C(=O)Nc1cccc(-c2cccc(-c3nc4ccc(C(F)(F)F)cc4[nH]3)c2)c1 [TCMDC-136835] as the compound, how does the “% Inhibition” value read?
A: Its value is 10.66%.

Q: How did the “% Inhibition” value turn out when Cn1ccnc1-c1nc2ccccn2c1NCC(=O)Nc1ccccc1N1CCCCC1 [TCMDC-133801] was run?
A: The value was -70.89%.

Q: N=c1n(CCN2CCCCC2)c2ccccc2n1CC(O)c1cccc(Br)c1 (stereo not drawn) [TCMDC-125140] was tested. Which “% Inhibition” value did it give?
A: The value was 60.98%.

Q: With CN1CCC(N2CCN(Cc3cccc(-c4ccc(-c5nc6ccc(F)cc6[nH]5)cc4)c3)CC2)CC1 [TCMDC-133858] as the compound, how does the “% Inhibition” value read?
A: The value was 97.12%.

Q: With COc1ccc(-n2ccnc2SCC(=O)Nc2cc(Cl)ccc2OC)c(OC)c1 [TCMDC-125135] as the compound, how does the “% Inhibition” value read?
A: The value was -9.787%.

Q: How did the “% Inhibition” value turn out when CCc1cc2c(Sc3nc4ccccc4[nH]3)ncnc2s1 [TCMDC-124553] was run?
A: Its value is 60.6%.

Q: How did the “% Inhibition” value turn out when Cc1ccc(OCCCCON2C(N)=NC(N)=NC2(C)C)cc1C [TCMDC-131655] was run?
A: Its value is 1.03%.

Q: With CC1CN(c2ccc3[nH]cc(Sc4ccc(-c5cccs5)cc4)c3c2)CC(C)N1 (stereo not drawn) [TCMDC-136644] as the compound, how does the “% Inhibition” value read?
A: Its value is -55.49%.

Q: For COC(=O)c1cccc(CNCc2ccc(-c3cccc(-c4nc5cccc(C)c5[nH]4)c3)cc2)c1.O=C(O)C(F)(F)F [TCMDC-132948], which “% Inhibition” value is on record?
A: The value was 73.37%.

Q: With CC(=O)Nc1nnc(SCc2c(C)cc(C(C)(C)C)cc2C)s1 [TCMDC-125446] as the compound, how does the “% Inhibition” value read?
A: Its value is 0.04812%.

Q: Which “% Inhibition” value does the source give for CN1CCN(c2nsc3ccc(-c4ccc(OCCN5CCCC5)cc4)cc23)CC1 [TCMDC-133436] here?
A: Its value is 111.5%.

Q: With CCC(CC)n1c(C)cc2c3c(N)nc(N)nc3ccc21 [TCMDC-137283] as the compound, how does the “% Inhibition” value read?
A: Its value is 15.6%.

Q: Which “% Inhibition” value does the source give for COc1ccc2nccc([C@@H](O)CN3CCC(NCc4nc5c(F)cc(F)cc5[nH]4)CC3)c2c1 [TCMDC-140664] here?
A: The value was -52.05%.

Q: Which “% Inhibition” value does the source give for CC(C)Oc1ccc(C=CC(=O)Nc2noc3ccccc23)cc1 [TCMDC-125292] here?
A: Its value is 41.66%.

Q: With CCNc1cc(-c2cccc(OC)c2)nc(Nc2ccc(F)cc2)n1 [TCMDC-134014] as the compound, how does the “% Inhibition” value read?
A: Its value is -12.85%.

Q: How did the “% Inhibition” value turn out when O=C(c1ccc(Cl)c(Cl)c1)N1CCc2c([nH]c3ccccc23)C1CN1CCCC1 (stereo not drawn) [TCMDC-139011] was run?
A: Its value is 81.19%.

Q: O=C(Nc1nc(-c2ccccn2)cc2ccccc12)c1cccc(Cl)c1 [TCMDC-123886] was tested. Which “% Inhibition” value did it give?
A: Its value is 116.1%.

Q: With COc1ccc2nccc(N3CCC(O)(CCNCc4ccc5c(n4)NC(=O)CO5)CC3)c2n1 [TCMDC-134564] as the compound, how does the “% Inhibition” value read?
A: Its value is -10.39%.

Q: How did the “% Inhibition” value turn out when COc1ccc(CNCc2ccc(-c3ccc(-c4nc5cc(F)ccc5[nH]4)cc3)cc2)cc1.O=C(O)C(F)(F)F [TCMDC-132725] was run?
A: The value was -52.38%.

Q: With COc1ccc(CN(C)CCOc2ccc(NC(=O)c3cccc4c(=O)c5cc(SC)ccc5[nH]c34)cc2)cc1OC [TCMDC-131956] as the compound, how does the “% Inhibition” value read?
A: The value was 28.02%.

Q: Which “% Inhibition” value does the source give for COc1ccc(Cl)cc1N1CCN(CCCNC(=O)c2ccc(-c3nc4cc(Cl)c(Cl)cc4[nH]3)c(C)c2)CC1 [TCMDC-140082] here?
A: Its value is -14.21%.

Q: Which “% Inhibition” value does the source give for Clc1ccc2c(N3CCN(CCN4CCN(c5ccnc6cc(Cl)ccc56)CC4)CC3)ccnc2c1 [TCMDC-125557] here?
A: The value was -4.056%.

Q: For O=S(=O)(NC1CCN(c2ccnc3cc(Cl)ccc23)C1)c1ccc(F)cc1 (stereo not drawn) [TCMDC-133654], which “% Inhibition” value is on record?
A: The value was 5.841%.

Q: How did the “% Inhibition” value turn out when CC(C)c1cn2c3c(cc(C(=O)N[C@@H](Cc4ccccc4)[C@H](O)CNC4CCCCC4)cc13)N(C)S(=O)(=O)CC2 [TCMDC-135533] was run?
A: The value was 94.75%.

Q: For Cn1c(N)c(C(=O)CSc2ncc(-c3ccc(F)cc3)n2Cc2ccccc2)c(=O)n(C)c1=O [TCMDC-125101], which “% Inhibition” value is on record?
A: Its value is 12.63%.

Q: For Cc1nc(SCC(=O)N2CCCC2=O)c2c(C)c(C)sc2n1 [TCMDC-123558], which “% Inhibition” value is on record?
A: Its value is 5.306%.

Q: Which “% Inhibition” value does the source give for COc1ccc2nccc([C@@H](O)CN3CCC(NC(=O)/C=C/c4cccc(C)c4)CC3)c2c1 [TCMDC-141114] here?
A: The value was -1.317%.

Q: With COCCNCc1cccc(-c2ccc3c(Nc4ccc(Oc5ccccc5)cc4)ccnc3c2)c1 [TCMDC-138478] as the compound, how does the “% Inhibition” value read?
A: Its value is 82.82%.

Q: With Cc1cc(CN2CC[C@H](NC(=O)c3ccc(Cl)c(Cl)c3)C2)ccc1OCCCN(C)C [TCMDC-140278] as the compound, how does the “% Inhibition” value read?
A: Its value is 26.92%.

Q: With COc1ccc(COc2cc(NCCCN)nc3ccccc23)cc1 [TCMDC-139286] as the compound, how does the “% Inhibition” value read?
A: The value was 99.04%.

Q: Which “% Inhibition” value does the source give for Cc1cc(NC2CCCC2)nc(Nc2ccccc2C)n1 [TCMDC-133473] here?
A: Its value is -0.2818%.

Q: For NS(=O)(=O)c1cccc(-c2ccc3nccc(-c4cccc(S(N)(=O)=O)c4)c3c2)c1 [TCMDC-138902], which “% Inhibition” value is on record?
A: The value was 75.33%.

Q: With O=C(CSc1ccc(Cl)cc1)NC1CCC(CN2CCC(c3c[nH]c4ccccc34)CC2)CC1 (stereo not drawn) [TCMDC-139953] as the compound, how does the “% Inhibition” value read?
A: The value was -2.163%.

Q: With c1ccc(C2=NN=C(c3ccccn3)C3C4CC(C23)C2C3CC(c5ccccc53)C42)nc1 (stereo not drawn) [TCMDC-138248] as the compound, how does the “% Inhibition” value read?
A: Its value is -12.71%.

Q: For O=C(CCCCCNC(=O)c1ccc(O)c(-c2ccc(Cl)c(Cl)c2)c1)NCc1cccc2ccccc12 [TCMDC-140875], which “% Inhibition” value is on record?
A: Its value is 8.372%.

Q: With O=S(=O)(NCCN1CCCC1)c1ccc(-c2cccc(CNCc3ccc(F)cc3)c2)s1 [TCMDC-132273] as the compound, how does the “% Inhibition” value read?
A: The value was 98.81%.

Q: Which “% Inhibition” value does the source give for CC(=O)Nc1ncc(C(=O)Nc2cccc(-c3cccc(-c4nc5ccc(C(F)(F)F)cc5[nH]4)c3)c2)s1 [TCMDC-136918] here?
A: Its value is 17.49%.

Q: Which “% Inhibition” value does the source give for O=C(Nc1ccc(OC2CCN(Cc3ccccc3)CC2)c(Cl)c1)c1ccc(F)cc1 [TCMDC-133967] here?
A: The value was 19.46%.

From publication PMC4552634, “A New Set of Chemical Starting Points with Plasmodium falciparum Transmission-Blocking Potential for Antimalarial Drug Discovery” (PLoS ONE, 2015)
